According to the supplement of paper PMC9948646:
Unmarked numbers belong to inactive results.

Tested on: gramicidin D channels in DC22:1PC lipid vesicles (bilayer-modifying potency)
Test: initial Tl+ fluorescence quench rate relative to no-drug control (NormRate, gramicidin monomer-dimer shift) (ratio (fold of control)); higher = stronger bilayer-modifying effect (equilibrium shifted toward conducting dimers), active = 1.5 or more
Conditions: 10 µM; lipid concentration 50 µM; temperature: 25 °C
Description: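 Stopped-flow fluorescence quench assay: ANTS-loaded DC22:1PC large unilamellar vesicles doped with gramicidin D (1:2000), 50 µM lipid, equilibrated 10 min with 10 µM drug (0.1% DMSO), mixed with Tl+ quench buffer at 25°C. Initial quench rate (Tl+ influx) was fitted with a modified stretched exponential and normalised to the no-drug control rate (NormRate); duplicates from two independent LUV preparations (triplicates for 7 drugs).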

Structure (SMILES)	initial Tl+ fluorescence quench rate
c1ccc(-c2[nH]c3ccccc3c2[C@H](c2ccccn2)N2CCCC2)cc1	1.06
O=C(NCCN1CCCC1)c1cc(NCCN2CCOCC2)nc2ccc(Cl)cc12	1.15
O=C(COc1cccc(F)c1)Nc1nc(-c2ccccn2)cs1	1.16
COc1ccc(-c2cnc3cnc(-c4cccc(OC(C)C)c4)cn23)cc1	2.01 (active)
Cc1ccc2c(c1C)NC(=O)[C@@]21NN=C(c2ccccc2)S1	1.38
CC(C)(C)c1cc(C(=O)Nc2cccnc2)cc(C(=O)Nc2cccnc2)c1	1.39
Cc1ccc(NC(=O)C[C@@H]2COc3ccccc3O2)cc1Cl	2.24 (active)
Cc1cc2ccccc2n1CC(=O)N1C[C@@H](C(=O)N2CCCCC2)Oc2ccccc21	1.72 (active)
Cc1ccc2nc(C)c(-c3ccn(Cc4ccccc4)n3)n2c1	1.28
Oc1c(I)cc(I)c2cccnc12	1.47
Cc1ccc(NC(=O)c2nc[nH]c2C(=O)Nc2nc3ccccc3[nH]2)c(C)c1	1.88 (active)
O=C1[C@@H](Oc2ccccc2)[C@@H](c2ccc(Cl)cc2)N1CCn1cnc2c(NCc3ccccc3)ncnc21	2.02 (active)
CN1CCN(CCCOc2ncc(Nc3ncc(-c4ccc(C(F)(F)F)c(F)c4)nc3C(N)=O)cn2)CC1	3.11 (active)
OCCc1ccc(Nc2nccc(-c3nnc4ccccn34)n2)cc1	1.01
COc1ccc(-c2nnc3ccc(-c4cccc(C(C)C)c4)cn23)cc1OC	2.38 (active)
